Seven compounds from PubChem BioAssay (EPA / NIEHS) can be followed below.

Each structure is given as a SMILES string. Results filed as inconclusive are left out. Activity calls are given as the source filed them. How the source made its calls, unless noted: active means hit-call score of the fitted dose curve at least 0.9, where 1 is the maximum; inactive means score below 0.9.

One experiment has as its system SERPINA7 (gene 6906). The experiment can be described thus: CCTE_GLTED_hTBG: CCTE's human Thyroxine-binding Globulin (TBG) Inhibition Assay, Great Lakes Toxicology and Ecology Division (GLTED) Lab (AID 2284343; active means hit-call score of the fitted dose curve at least 0.9, where 1 is the maximum;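 further: active chemicals lower fluorescence versus DMSO baseline by displacing probe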). In a few lines: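 Human TBG incubated 2 h with test chemical; displacement of ANSA probe read by fluorescence, 380 nm excitation/475 nm emission. Loss of signal relative to DMSO.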

The nature of experiment [1]: CCTE_Deisenroth_H295R-HTRF_384WELL_ESTRADIOL: CCTE's H295R-HTRF Assay Evaluation of Estradiol Concentration, Deisenroth Lab (AID 2284361). The following applies: actives raise or lower the signal. In outline:
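H295R cells exposed 48 h to chemicals at 0.001 - 100 uM final (nine points, triplicate); estradiol in conditioned medium measured by HTRF immunoassay, fitted bidirectionally versus DMSO. Viability by CellTiter-Glo on same plates.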
(TR-FRET usually uses a lanthanide donor and a delayed reading to cut background.)

Experiment [2] in a line: CCTE_Deisenroth_H295R-HTRF_384WELL_TESTOSTERONE: CCTE's H295R-HTRF Assay Evaluation of Testosterone Concentration, Deisenroth Lab (AID 2284373). The following applies: actives raise or lower the signal. In a few lines:
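H295R cells were acclimated 24 h, then exposed 48 h to nine concentrations (0.001–100 uM final) in technical triplicate, n=5. Testosterone in conditioned medium was measured by HTRF (em 620/665 nm). Fitting was bidirectional versus DMSO; CellTiter-Glo viability ran on the same plates.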

Experiment [3] is described as follows: CCTE_Deisenroth_H295R-HTRF_384WELL_CTOX: Cytotoxicity Assessment in CCTE's H295R-HTRF Assay, Deisenroth Lab (AID 2284380; active means hit-call score of the fitted dose curve at least 0.9, where 1 is the maximum). In a few lines: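 H295R adrenocortical carcinoma cells plated 24 h, then exposed 48 h to nine-point series 0.001–100 uM final, triplicate, n=5. ATP measured by CellTiter-Glo 2.0 luminescence on same plates after medium collection; loss versus DMSO.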

For experiment [4], the system named is SRY-box transcription factor 17 (SOX17) Protein Expression, Deisenroth Lab, SOX17 (gene 64321). Description: CCTE_Deisenroth_DEVTOX-GLR_legacy_Sox17: (Legacy) CCTE's DevTox GLR-Endo Assay Evaluation of SRY-box transcription factor 17 (SOX17) Protein Expression, Deisenroth Lab (AID 2284341). The following applies: actives raise or lower the signal. In a few lines: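 Percent SOX17-positive cells, scored by high-content imaging as mean intensity exceeding pluripotent-control median by 5x BMAD, divided by cell count. Human RUES2-GLR endoderm differentiation, 48 h, two exposures 24 h apart, 1 nM–200 uM; DMSO-referenced bidirectional fitting.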

The subject of experiment [5] is SRY-box transcription factor 2 (SOX2) Protein Expression, Deisenroth Lab, SOX2 (gene 6657). The experiment can be described thus: CCTE_Deisenroth_DEVTOX-GLR_legacy_Sox2: (Legacy) CCTE's DevTox GLR-Endo Assay Evaluation of SRY-box transcription factor 2 (SOX2) Protein Expression, Deisenroth Lab (AID 2284346). In a few lines:
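hPSC RUES2-GLR, 384-well; 24 h seed → 48 h endoderm differentiation, 2 doses q24h, 1 nM–200 uM. Fix, nuclear dye, 5 fields/well. Sox2+ cells/cell count; cell positive if >5x BMAD over endoderm ctrl; gain direction vs DMSO.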

Experiment [6] has the same test system. The experiment can be described thus: CCTE_Deisenroth_DEVTOX-GLR_Endo_SOX2: CCTE's DevTox GLR-Endo Assay Evaluation of SRY-box transcription factor 2 (SOX2) Protein Expression, Deisenroth Lab (AID 2284412; active means hit-call score of the fitted dose curve at least 0.9, where 1 is the maximum). In a few lines:
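RUES2-GLR human pluripotent cells were seeded 24 h, then differentiated 48 h with two chemical exposures 24 h apart. Cells were fixed, nuclei stained and imaged by high-content microscopy. Endpoint is %SOX2+ cells over cell count, minus 0.2% DMSO control; 10-point series 1 nM–200 uM.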

The test system of experiment [7] is SRY-box transcription factor 17 (SOX17) Protein Expression, Deisenroth Lab, SOX17 (gene 64321). Description: CCTE_Deisenroth_DEVTOX-GLR_Endo_SOX17: CCTE's DevTox GLR-Endo Assay Evaluation of SRY-box transcription factor 17 (SOX17) Protein Expression, Deisenroth Lab (AID 2284413). In outline: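 Seed RUES2-GLR cells 24 h; start endoderm differentiation; dose at 0 and 24 h (1 nM - 200 uM, 10 points); fix at 48 h, stain nuclei, image 5 fields/well; compute SOX17+/total cells vs 0.2% DMSO.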

For experiment [8], the system named is Brachyury (BRA) Protein Expression, TBXT (gene 6862). The experiment can be described thus: CCTE_Deisenroth_DEVTOX-GLR_Endo_BRA: CCTE's DevTox GLR-Endo Assay Evaluation of Brachyury (BRA) Protein Expression, Deisenroth Lab (AID 2284417). In outline:
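Endpoint is the fraction of BRA reporter-positive cells over total nuclei, corrected by subtracting the 0.2% DMSO value. Chemicals (1 nM - 200 uM, 10 points) were dosed twice during 48 h differentiation of RUES2-GLR cells, read by imaging.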

Experiment [9] is described as follows: CCTE_Deisenroth_DEVTOX-GLR_Endo_CellCount: Viability Assessment in CCTE's DevTox GLR-Endo Assay, Deisenroth Lab (AID 2284420). In a few lines: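 RUES2-GLR pluripotent cells seeded 24 h, then differentiated 48 h in defined media with two chemical exposures 24 h apart. Nuclei counted by high-content imaging; 10-point 1 nM–200 uM series; percent change versus 0.2% DMSO.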

The test system of experiment [10] is SRY-box transcription factor 17 (SOX17) Protein Expression, Deisenroth Lab, SOX17 (gene 64321). The experiment can be described thus: CCTE_Deisenroth_DEVTOX-GLR_Pluri_SOX17: CCTE's DevTox GLR-Pluri Assay Evaluation of SRY-box transcription factor 17 (SOX17) Protein Expression, Deisenroth Lab (AID 2284427; active means hit-call score of the fitted dose curve at least 0.9, where 1 is the maximum). In a few lines: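 RUES2-GLR pluripotent cells were induced toward endoderm over 48 h and received two compound doses 24 h apart, in a 10-point series from 1 nM to 200 uM. The percentage of SOX17+ cells among total cells was measured by high-content imaging and reported minus the 0.2% DMSO control.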

Experiment [11] has as its system SRY-box transcription factor 2 (SOX2) Protein Expression, Deisenroth Lab, SOX2 (gene 6657). Description: CCTE_Deisenroth_DEVTOX-GLR_Pluri_SOX2: CCTE's DevTox GLR-Pluri Assay Evaluation of SRY-box transcription factor 2 (SOX2) Protein Expression, Deisenroth Lab (AID 2284428). In a few lines: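 RUES2-GLR human pluripotent cells, two exposures 24 h apart over 48 h differentiation; 10-point series 1 nM - 200 uM. High-content imaging gives SOX2+ cells divided by cell count, reported as percent change versus 0.2% DMSO.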

Experiment [12] relates to Brachyury (BRA) Protein Expression, Deisenroth Lab, TBXT (gene 6862). Description: CCTE_Deisenroth_DEVTOX-GLR_Pluri_BRA: CCTE's DevTox GLR-Pluri Assay Evaluation of Brachyury (BRA) Protein Expression, Deisenroth Lab (AID 2284429; active means hit-call score of the fitted dose curve at least 0.9, where 1 is the maximum). In a few lines: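 An inducible fluorescent BRA reporter in RUES2-GLR cells tracks mesoderm differentiation. Compounds (10 concentrations, 1 nM - 200 uM) are dosed twice within a 48-h differentiation. The endpoint subtracts the 0.2% DMSO control from percent BRA+ cells.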

A short description of experiment [13]: CCTE_Deisenroth_DEVTOX-GLR_Pluri_CellCount: Viability Assessment in CCTE's DevTox GLR-Pluri Assay Evaluation of Total Cell Counts, Deisenroth Lab (AID 2284430). In outline: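 RUES2-GLR human pluripotent cells, seeded 24 h, then differentiated 48 h with two chemical exposures 24 h apart; 10-point series 1 nM - 200 uM. Fixed, nuclear-stained, imaged (5 fields/well); nuclei count as % change vs 0.2% DMSO.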

The next experiment relates to TTR (gene 7276). The experiment can be described thus: CCTE_GLTED_hTTR_0.125uM: CCTE's human Transthyretin (hTTR) Inhibition Assay, with 0.125uM TTR, Great Lakes Toxicology and Ecology Division (GLTED) Lab (AID 2284431).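 Further: hits lower the fluorescence signal relative to DMSO baseline.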 In a few lines:
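Cell-free displacement of ANSA probe from 0.125uM TTR after 2 h incubation with chemical. Fluorescence read at 380 nm excitation/475 nm emission; loss of signal relative to DMSO indicates T4-site displacement.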

Regarding `O=C(O)Cn1c(=O)n(Cc2ccc(Br)cc2F)c(=O)c2ccc(Cl)cc21`, in the experiment with SERPINA7 (gene 6906), the AC50 is 18.1 µM (active).
As to `CC(=O)N1CCN(c2ccc(OC[C@H]3CO[C@](Cn4ccnc4)(c4ccc(Cl)cc4Cl)O3)cc2)CC1`, the call in [1] and in experiment [3] was inactive. For the same compound, the half-maximal activity concentration (AC50) in experiment [2] is 0.947 µM (active).
As to `CC/C(=C(/CC)c1ccc(O)cc1)c1ccc(O)cc1`, the AC50 is 1.24 µM (active) in experiment [4]; 1.87 µM (active) in the experiment with SERPINA7 (gene 6906); 2.43 µM (active) in experiment [5]; 2.78 µM (active) in experiment [6]; 0.65 µM (active) in experiment [7]; 0.891 µM (active) in [8]. For the same compound, the AC50 in experiment [9] was 1.58 µM (active); in experiment [10] it was 1.83 µM (active); in experiment [11] it was 7.85 µM (active); in experiment [12] it was 1.9 µM (active); in [13] it was 1.45 µM (active); with TTR (gene 7276), 0.021 µM (active).
With `CO[C@H]1/C=C/O[C@@]2(C)Oc3c(C)c(O)c4c(O)c(c(/C=N/N5CCN(C)CC5)c(O)c4c3C2=O)NC(=O)/C(C)=C\C=C\[C@H](C)[C@H](O)[C@@H](C)[C@@H](O)[C@@H](C)[C@H](OC(C)=O)[C@@H]1C`, the AC50 is 72.4 µM (active) in experiment [4]; 83.6 µM (active) in experiment [6]; 70.3 µM (active) in [7]; 88.8 µM (active) in experiment [8]; 41.5 µM (active) in experiment [9]; 137 µM (active) in [10]. For the same compound, the AC50 in experiment [12] is 59.9 µM (active); in experiment [13], 19.8 µM (active). Besides, the compound was classed as inactive in [5] and in experiment [11].
Turning to `CN(C)c1ccc(C(=C2C=CC(=[N+](C)C)C=C2)c2ccc(N(C)C)cc2)cc1`, the values for the AC50 in the experiment on SERPINA7 (gene 6906) and with TTR (gene 7276) were 50 µM (active) and 21.6 µM (active), respectively.
Turning to `CC(C)(c1cc(Br)c(O)c(Br)c1)c1cc(Br)c(O)c(Br)c1`, the AC50 with SERPINA7 (gene 6906) is 2.16 µM (active); in the experiment with TTR (gene 7276), 0.0228 µM (active).
Turning to `OCCO`, the outcome in experiment [4], in experiment [5], in [7], in experiment [8], in experiment [9] and in experiment [11] was inactive. For the same compound, the result in experiment [12] and in [13] was inactive.

One may read the AC50 as the midpoint of the concentration-response curve, whichever way the signal moves.
